C diff HTS: C. difficile growth inhibitors, primary screen, HTS. hit rate 0.25% among 86,000. Clostridium difficile clinical isolate growth, OD600, 24 h; stronger effect = lower value. growth activity, negative = inhibition, % at 16 µg/mL (by protocol). AID 1259249, 2017;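 active = mean growth activity at or below -80% and every replicate also at or below -80%; inconclusive = mean at or below -80% but some replicate above -80%; inactive = mean growth activity above -80%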
Pf Dd2 inh: P. falciparum Dd2 growth inhibitors, primary screen, SYBR Green fluorescence, single dose replicates; hit rate 2.3% among 94,000; activity change, % at 10 µM; AID 1159554, 2015; 72 h; stronger effect = lower value; in the data active = activity change below about -80%; inconclusive = no clear call, values can overlap the other calls
T cruzi growth-1: T. cruzi intracellular proliferation inhibitors, primary screen, cell-based, beta-gal Tulahuen parasites, NIH3T3 host, luminescence. T. cruzi beta-gal in NIH3T3, GalScreen luminescence, 90 h. inhibition, % at 8.34 µM. hit rate 5.9% among 77,000;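 active = mean inhibition above about 93%, with at least 55% of replicates each passing it, limit read from the data, passing the limit was not always enough; inconclusive = only one of those two conditions holds; inactive = neither condition holds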
T cruzi growth-2: T. cruzi intracellular proliferation inhibitors, confirmation, cell-based, NIH3T3 host, beta-gal parasite, luminescence, cherry-pick; shares compounds with T cruzi growth-1; inhibition, % at 8.35 µM; hit rate 72% among 5,600; T. cruzi beta-gal in NIH3T3, GalScreen luminescence, 90 h;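 active = mean replicate inhibition above about 95% and at least 55% of replicates individually reaching it, limit read from the data; inconclusive = only one of the two criteria is met; inactive = neither criterion is met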
T cruzi growth-3: inhibitors of intracellular T. cruzi replication, confirmation, NIH3T3 host cells, beta-gal parasites, cherry-pick, set 2; T. cruzi beta-gal in NIH3T3, GalScreen luminescence, 90 h; hit rate 21% among 5,600; shares compounds with T cruzi growth-1; inhibition, % at 2.09 µM;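 active = mean inhibition above about 95%, with at least 55% of replicates also reaching it, limit read from the data; inconclusive = meets just one of the two conditions; inactive = meets neither condition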
NIH3T3 tox: cytotoxicity in mouse NIH/3T3 fibroblasts, confirmation, cytotoxicity control for T. cruzi proliferation inhibitor project, cell-based, cherry-pick, single point | shares compounds with T cruzi growth-1 | NIH/3T3 viability, CellTiter-Glo ATP luminescence, 90 h | cytotoxicity (signal decrease), % at 8.35 µM | hit rate 14% among 5,600;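 active = mean signal decrease across replicates above about 35% based on untreated-well scatter, with enough replicates individually passing, limit read from the data; inconclusive = no rule stated though some were filed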
NIH3T3 tox 2: NIH/3T3 fibroblast cytotoxicity, confirmation, cytotoxicity control, cell-based, cherry-pick, single point, set 2. NIH/3T3 viability, CellTiter-Glo ATP luminescence, 90 h. shares compounds with T cruzi growth-1. inhibition, % at 24.9 µM. hit rate 56% among 5,600. AID 651744, 2012;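 active = mean loss of cell viability signal at or above a set limit, and enough replicates individually reaching it; inconclusive = meets only the mean limit or only the replicate share; inactive = meets neither condition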
Of the large screens only hits and unclear results are named; the others gave an inactive call (follow-up assays come after a bar, where shown). Most compounds without a hit are left out; they make up all but 6.8% or so of the library.

C[C@@H]1CCCCO[C@@H](CN(C)C(=O)C2CCCCC2)[C@H](C)CN([C@@H](C)CO)C(=O)c2cc(NS(=O)(=O)c3ccc(Cl)cc3)ccc2O1	T cruzi growth-1 inconclusive | T cruzi growth-2 109 | T cruzi growth-3 inactive | NIH3T3 tox inactive | NIH3T3 tox 2 34
CNC[C@H]1Oc2ccc(NC(=O)CCC(F)(F)F)cc2C(=O)N([C@@H](C)CO)C[C@@H]1C	none
COCC(=O)Nc1ccc2c(c1)C(=O)N(C)C[C@@H](OC)[C@H](C)CN(Cc1cc(F)ccc1F)[C@H](C)CO2	none (no result: C diff HTS)
C[C@H]1CN([C@@H](C)CO)C(=O)c2cc(NC(=O)CCCN(C)C)ccc2O[C@@H]1CN(C)S(C)(=O)=O	T cruzi growth-1 104 | T cruzi growth-2 inactive | T cruzi growth-3 inactive | NIH3T3 tox inactive | NIH3T3 tox 2 inactive
C[C@@H]1CCCCO[C@H](CN(C)CC2CCCCC2)[C@@H](C)CN([C@H](C)CO)C(=O)c2cc(NC(=O)Nc3cccc4ccccc34)ccc2O1	none
O=C(C1CCCC1)N1CC(=O)N2[C@@H](CO)[C@H](c3ccc(C#Cc4cccc(F)c4)cc3)[C@@H]2C1	none (no result: T cruzi growth-1)
OC[C@H]1Nc2ccc(-c3cccc(F)c3)cc2[C@@H]2[C@H]1CCN2Cc1ccc(F)cc1	Pf Dd2 inh -90, T cruzi growth-1 111 | T cruzi growth-2 inconclusive | T cruzi growth-3 112 | NIH3T3 tox 51 | NIH3T3 tox 2 105
C[C@H](O)C#Cc1ccc2c(c1)O[C@H](CN(C)C(=O)c1ccccc1)[C@@H](C)CN([C@H](C)CO)S2(=O)=O	none
COc1cccc(S(=O)(=O)N2CCCCN3[C@H](C2)[C@H](c2ccc(C4=CCCCC4)cc2)[C@@H]3CO)c1	none
CC(C)CC#Cc1cnc2c(c1)C(=O)N([C@H](C)CO)C[C@@H](C)[C@H](CN(C)C(=O)c1ccccc1)O2	none
Cc1ccc(S(=O)(=O)N(C)C[C@@H]2OCCCC[C@@H](C)Oc3ccc(NC(=O)CCC(F)(F)F)cc3C(=O)N([C@@H](C)CO)C[C@@H]2C)cc1	none (no result: C diff HTS, T cruzi growth-1)
O=C(NCC[C@@H]1CC[C@H](NS(=O)(=O)Cc2ccccc2)[C@H](CO)O1)C1CCCC1	none (no result: T cruzi growth-1)
CNC[C@H]1OCCCC[C@H](C)Oc2ccc(NC(=O)Cc3ccccc3)cc2C(=O)N([C@H](C)CO)C[C@@H]1C	none (no result: C diff HTS)
O=C(C[C@H]1CC[C@@H]2[C@H](COC[C@@H](O)CN2S(=O)(=O)c2ccc(F)cc2)O1)NCCN1CCCCC1	T cruzi growth-1 114 (no result: C diff HTS) | T cruzi growth-2 inactive | T cruzi growth-3 inactive | NIH3T3 tox inactive | NIH3T3 tox 2 inactive
COc1ccc(NC(=O)Nc2ccc3c(c2)C(=O)N([C@@H](C)CO)C[C@H](C)[C@@H](CN(C)Cc2ccc(Cl)c(Cl)c2)OCCCC[C@@H](C)O3)cc1	Pf Dd2 inh -87, T cruzi growth-1 126 | T cruzi growth-2 102 | T cruzi growth-3 114 | NIH3T3 tox inactive | NIH3T3 tox 2 inactive
C[C@H](O)C#Cc1ccc2c(c1)O[C@H](CN(C)C(=O)C1CCC1)[C@H](C)CN([C@H](C)CO)S2(=O)=O	none
C[C@H](CO)N1C[C@H](C)[C@H](CN(C)S(=O)(=O)c2ccc(F)cc2)Oc2c(NC(=O)NC3CCCCC3)cccc2C1=O	none
O=C(Nc1ccc(F)cc1)N1CCCCN2[C@H](C1)[C@@H](c1ccc(-c3ccncc3)cc1)[C@@H]2CO	none
C[C@H](CO)N1C[C@H](C)[C@@H](CN(C)Cc2ccc(Oc3ccccc3)cc2)Oc2c(NC(=O)NC3CCCCC3)cccc2C1=O	T cruzi growth-1 inconclusive | T cruzi growth-2 108 | T cruzi growth-3 inactive | NIH3T3 tox inactive | NIH3T3 tox 2 106
C[C@H](CO)N1C[C@H](C)[C@@H](CN(C)S(C)(=O)=O)Oc2cc(-c3cccc(F)c3)ccc2S1(=O)=O	none
C[C@H](CO)N1C[C@H](C)[C@H](CN(C)C(=O)Nc2ccc3c(c2)OCO3)Oc2cc(C#Cc3ccccc3)ccc2S1(=O)=O	T cruzi growth-1 131 | T cruzi growth-2 108 | T cruzi growth-3 inactive | NIH3T3 tox inactive | NIH3T3 tox 2 inactive
C[C@@H]1CCCCO[C@@H](CN(C)S(=O)(=O)c2cn(C)cn2)[C@@H](C)CN([C@@H](C)CO)C(=O)c2cc(NS(C)(=O)=O)ccc2O1	T cruzi growth-1 102 | T cruzi growth-2 inactive | T cruzi growth-3 inactive | NIH3T3 tox inactive | NIH3T3 tox 2 inactive
C[C@@H]1CCCCO[C@H](CN(C)C(=O)c2ccccc2)[C@H](C)CN([C@@H](C)CO)C(=O)c2cc(NS(=O)(=O)c3ccc(F)cc3)ccc2O1	none
COc1ccc2c3c([nH]c2c1)[C@H](CO)N(Cc1ccc(F)cc1)CC31CCN(C)CC1	none (no result: T cruzi growth-1)
CNC(=O)C[C@@H]1CC[C@H]2[C@H](COc3ccc(NC(=O)C4CCCCC4)cc3C(=O)N2C)O1	none
COc1ccc(NC(=O)N(C)C[C@H]2Oc3ccc(NC(=O)C4CCCCC4)cc3C(=O)N([C@H](C)CO)C[C@H]2C)cc1	none
Cc1ccc(S(=O)(=O)N(C)C[C@@H]2Oc3ncc(C#Cc4ccc(F)cc4)cc3C(=O)N([C@H](C)CO)C[C@@H]2C)cc1	none
C[C@H]1CN([C@@H](C)CO)C(=O)c2cc(NC(=O)C3CC3)ccc2O[C@H]1CN(C)Cc1ccncc1	none
C[C@H]1CN([C@@H](C)CO)C(=O)Cc2cc(N(C)C)ccc2O[C@H]1CN(C)S(C)(=O)=O	none
CNC[C@@H]1Oc2cc(C#Cc3cccc(OC)c3)ccc2S(=O)(=O)N([C@@H](C)CO)C[C@H]1C	none
COc1ccccc1C#Cc1ccc([C@@H]2[C@H]3CN(CCC(F)(F)F)CCCCN3[C@H]2CO)cc1	T cruzi growth-1 98 | T cruzi growth-2 97 | T cruzi growth-3 101 | NIH3T3 tox 61 | NIH3T3 tox 2 107
C[C@@H]1CN([C@@H](C)CO)S(=O)(=O)c2ccc(C#CCC3CCCC3)cc2O[C@@H]1CN(C)C(=O)c1ccccn1	none
Cc1ccc(-c2ccc3c(c2)O[C@@H](CN(C)Cc2ccncc2)[C@H](C)CN([C@@H](C)CO)S3(=O)=O)cc1	Pf Dd2 inh -89, T cruzi growth-1 123 | T cruzi growth-2 98 | T cruzi growth-3 inactive | NIH3T3 tox 65 | NIH3T3 tox 2 100
C[C@@H]1CCCCO[C@H](CN(C)C(=O)NC2CCCCC2)[C@@H](C)CN([C@@H](C)CO)C(=O)c2cc(NC(=O)c3ccncc3)ccc2O1	none
CNC[C@H]1Oc2cc(C#Cc3cccc(OC)c3)ccc2S(=O)(=O)N([C@@H](C)CO)C[C@@H]1C	none
